# According to ChEMBL document CHEMBL4513216, “Probing the Open Global Health Chemical Diversity Library for Multistage-Active Starting Points for Next-Generation Antimalarials” (ACS Infect Dis, 2020):
# The whole screen tested about 68,000 compounds, of which about 2,700 (4%) showed an effect of 50% or more. For the sample, strong results were picked, then their nearest neighbours and some compounds at random.
# Test system: Plasmodium berghei
# Assay: Screen against P. berghei liver stage (PbLuc), transformed with Luciferase, at 2uM
# Assay type: functional, HepG2
# Conditions: tested at 2 uM
row,SMILES,INHIBITION [%]
1,Cc1ccc(N2C[C@H]3CCC[C@@H](CN4CCOCC4)[C@H]3C2)nn1,-7.49
2,O=c1[nH]nc2nc(N3CCOCC3)ccn12,-60.22
3,O=C1CCSCC(C(=O)N2CCN(C3CCCCC3)CC2)N1 (configuration not stated),51.94
4,O=C(O)c1cc(C2CC2)nc2c(Cl)cnn12,0.89
5,Cc1cccc(CN2C[C@@H]3COC[C@]3(CNC(=O)C3CCC3)C2)c1,55.92
6,Cc1cc(CN2C[C@@H]3COC[C@]3(c3nnc(C)o3)C2)no1,-83.05
7,CCn1ccc(NC(=O)C2CCC(=O)N2Cc2ccc(C)o2)n1 (configuration not stated),45.14
8,CC(C)(C)c1cc(CNC(=O)c2cc(COc3ccccc3)[nH]n2)[nH]n1,-103.13
9,Cc1nc2cc(O)nn2c(C)c1CCC(=O)N(C)CCC(C)C,65.38
10,COc1ccc(CNC(=O)CCc2nnc3ccccn3c2=O)cc1,8.41
11,CC(=O)N1CCN(CCNc2ncc(Br)cc2C)CC1,12.43
12,Cc1ccc(NC(=O)Nc2cnc(N3CCN(C)CC3)nc2)cc1,-4.34
13,Cc1nc(C(=O)N2CCOC(Cc3ccccc3)C2)co1 (configuration not stated),5.76
14,O=C(c1cnccn1)N1C[C@@H]2CN(Cc3cccnc3)CCO[C@@H]2C1,0.54
15,Cc1ccc(CN2CCn3c(CNC(=O)c4cccn4C)cnc3C2)s1,-40.86
16,CCCN(C)S(=O)(=O)NC(=O)c1ccc(CC)o1,13.28
17,CCc1n[nH]c(C2CN(C(=O)c3nc(C)ncc3Cl)CCO2)n1 (configuration not stated),63.95
18,CCN(CC)Cc1ccc(C(=O)N2CCN(CC(C)O)CC2)o1 (configuration not stated),21.12
19,CCN(CC1CCCO1)C(=O)Nc1cc(OC)c(OC)cc1C (configuration not stated),-19.76
20,Cc1nc(CCN)cc(N2CCCN(C(=O)c3ccco3)CC2)n1,54.3
21,COc1cccc(NC(=O)C(C)Cn2cc(Cl)cn2)c1 (configuration not stated),36.45
22,COc1ccc(NC(=O)C2CCCO2)cc1OCc1cccnc1 (configuration not stated),61
23,CSCC(=O)N1CCCC1c1noc(C2CC2)n1 (configuration not stated),27.44
24,CC(C)=CCN1CCN(C(=O)c2snnc2C)[C@H]2CS(=O)(=O)C[C@H]21,51.38
25,O=C(CNC(=O)c1ccccc1I)NCc1ccccc1F,-20.75

row,SMILES,INHIBITION [%]
1,O=c1c(S(=O)(=O)N2CCCCC2)cccn1Cc1ccccc1Cl,-10.16
2,COc1cccc([C@@H]2CN(C(=O)c3ccc(C)cc3O)C[C@H]2C(=O)O)c1,10.1
3,c1c(CN2CCCC2)nc2n1CCN(CC1CC1)C2,-33.57
4,O=S(=O)(N1CCC(n2cccc2)CC1)N1CCCC1c1ccco1 (configuration not stated),50.59
5,CCn1c(N)nc2cc(C(=O)N3CCC(N4CCCC4)CC3)cnc21,-12.08
6,Cc1nc(C2CCCN2C(=O)Cc2cccc(F)c2)nc(O)c1C (configuration not stated),27.81
7,CCc1noc(C2CCCCN2C(=O)c2ccc3c(c2)OCO3)n1 (configuration not stated),25.67
8,Cc1nc(-c2ccccc2)n(CC(=O)NCC(C)C)n1,26.4
9,Cc1c[nH]nc1C1CCN(C(=O)C2CCCC2)C1 (configuration not stated),41.21
10,Cc1ocnc1C(=O)N1CC[C@@H](O)[C@@H](O)[C@H](N2CCC(F)(F)CC2)C1,7.4
11,c1ncc(-c2ccc(C3CNCCO3)nc2)cn1 (configuration not stated),27.3
12,Cc1noc(C(C)N2CCN(c3ccc(C#N)cn3)CC2)n1 (configuration not stated),25.35
13,O=C(COCC(=O)N1CCCCCC1)NCc1cccc(Br)c1,50.97
14,OCC(O)CSCc1nnc(-c2cccc(F)c2)o1 (configuration not stated),10.23
15,O=C(NCc1cccnc1)Nc1cc(C(F)(F)F)c[nH]c1=O,-13.92
16,CS(=O)(=O)N1CCN(C(=O)c2cncs2)CC(C(N)=O)C1 (configuration not stated),-33.32
17,CCNC(=O)N(C)Cc1ccc(SC)c(OC)c1,-53.99
18,O=c1c2sccc2nc2n1CCN(Cc1ccsc1)CC2,63.66
19,CCOCc1cc(CNC2CCCc3c2cnn3CC)ccc1OC (configuration not stated),57.81
20,Cc1cccc(NC(=O)c2nn(C3CCS(=O)(=O)C3)c3c2CCCC3)n1 (configuration not stated),9.29
21,Cc1ccnn1CC(=O)N1CCN(C2CCc3ccccc3C2)CC1 (configuration not stated),46.02
22,Cn1ccnc1N1CCN(C(=O)Cc2ccc(Cl)cc2)CC1,29.05
23,O=C(c1cnc(-c2cccs2)s1)N1CCCN2CCCC2C1 (configuration not stated),-38.96
24,O=C(Nc1ccc(-c2nc3c([nH]2)CCNC3)cc1)N1CCCC1,-15.03
25,COc1ccc2c(C)nc(N3CCN([C@H]4CCCC[C@@H]4O)CC3)nc2c1,-104.21

row,SMILES,INHIBITION [%]
1,COC1CCN(C(=O)CCc2c(C)nc3ccnn3c2C)CC1,-3.38
2,Cc1cnc(CN2C[C@H]3CC(Oc4ccccc4)C[C@H]3C2)cn1 (some centres not stated),25.06
3,COc1cccc(-c2cc(C3CCCNC3)ccn2)c1 (configuration not stated),17.29
4,O=C(NCc1ccc(Cl)s1)NCc1nnc2n1CCCCC2,15.28
5,CN1CC2(CCN(C(=O)c3ccc(=O)n(C)c3)CC2)CC1=O,53.13
6,Cc1cccc(N2CCN(CCC(=O)NCc3nnc[nH]3)CC2)c1,71.67
7,Cc1sc2nc(CCN)nc(N3CCS(=O)(=O)CC3)c2c1C,60.04
8,O=C(NC[C@H]1Cn2c(-c3ccccc3)cnc2CO1)C1CC1,35.6
9,Cc1cc(C)c2nc(CN3CCC(C#N)CC3)cc(O)c2c1,3.91
10,O=C(NC1CCCC1)[C@@H]1C[C@@H]2CCN(Cc3ccoc3)C[C@H]2O1,3.18
11,CC(NC1CCCC1)c1ccccc1-n1cccn1 (configuration not stated),21.28
12,COc1ccc(CC(=O)N2CCN(Cc3ccco3)C[C@@H]2C)cc1,19.69
13,O=C(c1cnccn1)N1C[C@@H]2[C@@H](C1)OCC(=O)N2CC1CCCC1,31.65
14,O=C1CCCN1Cc1nnc2n1CCN(Cc1ccccn1)CC2,51.26
15,CCCn1nc2c(cc1=O)CN(Cc1ncc(C(C)(C)C)o1)CC2,27.85
16,CC(C)(C)OCC1CN(Cc2cccs2)S(=O)(=O)c2cnccc2O1 (configuration not stated),35.6
17,CC(C)C(C)(O)CNc1cccc(F)c1C#N (configuration not stated),28.1
18,Cc1cc(N(C)C)nc(C2(C)CCCN2C(=O)c2cncnc2C)n1 (configuration not stated),14.05
19,CS(=O)(=O)NC[C@]12COC[C@H]1CN(Cc1ccc3c(c1)OCO3)C2,-6.8
20,CCc1nnc(Nc2cccc(C3CCN(CC4CC4)CC3)n2)s1,20.71
21,CC(NCc1nnc2n1CCCC2)c1nc(-c2cccs2)no1 (configuration not stated),26.14
22,Cc1cc(Cc2ccccc2C)cc(C2CCCNC2)n1 (configuration not stated),54.02
23,O=C(NC1CC1)N1C[C@H]2CN(c3ccccc3)C(=O)[C@H]2C1,-0.9
24,Cn1c(CO)cnc1SC1CCCN(c2ccccc2F)C1=O (configuration not stated),15.82
25,COc1cccc(NC(=O)N(CCO)Cc2ccsc2)c1,-75.39

row,SMILES,INHIBITION [%]
1,CNC(=O)NC(=O)CN1CCN(CC(F)(F)F)CC1(C)C,21.03
2,CSc1ccc(OC(C)C(=O)Nc2c(C)n[nH]c2C)cc1 (configuration not stated),3.5
3,O=C(C1CC1)N1CC2(CCNCC2)C1,60.6
4,CCc1cc(CNC(=O)N(C2CC2)C(C)c2ccco2)[nH]n1 (configuration not stated),61.42
5,COc1ccc(C2SCC(=O)Nc3ccsc32)cc1OC (configuration not stated),7.62
6,O=c1[nH]c(NCCO)nc2c1C1(CCCC1)Cc1ccccc1-2,-29.21
7,CCn1ccnc1CN1CCCN(C(=O)c2cc(C)nn2CC)CC1,11.09
8,O=C1CC2(CCN(Cc3ccncc3)C2)CN1c1cccc(F)c1 (configuration not stated),54.62
9,CC(NC(=O)N1CCC[C@H]1CO)c1noc(-c2ccccc2)n1 (some centres not stated),5.28
10,CC(=O)N(Cc1noc(C2CC2)n1)C1CCN(Cc2ccccn2)C1 (configuration not stated),-1.02
11,CC(C)(C)c1nnc(CN2CCCC(c3cc(C(N)=O)[nH]n3)C2)o1 (configuration not stated),-47.97
12,CC(C)c1ncncc1C(=O)N1CCN(Cc2cscn2)CC1,-43.47
13,COc1ccc(F)cc1C(=O)N1CCCC(CNS(C)(=O)=O)C1 (configuration not stated),-42.84
14,Cc1c(Cl)c(C(=O)N2C[C@@H](C(=O)O)[C@H](c3cccnc3)C2)nn1C,69.71
15,Cc1nn(C)c(Cl)c1C1CCCN1C(=O)c1cnc[nH]1 (configuration not stated),8.37
16,O=C(C1CC1)N1Cc2[nH]nc(COCc3cccnc3)c2C1,-14.61
17,COc1ccccc1OC1(C(=O)O)CCN(c2nc(C)cnc2C)CC1,33.9
18,COc1ccc(C(C)N2CCN(Cc3nccn3C)CC2)cc1Cl (configuration not stated),18.31
19,CNC(=O)C(C)(C)NC(=O)c1cc(COc2ccccc2OC)[nH]n1,-25.61
20,Cc1ncc(C(=O)NCCNc2ccncc2)s1,-60.22
21,Cc1cc(CC(=O)NCC(O)c2ccc(OC(F)F)cc2)n[nH]1 (configuration not stated),17.94
22,COc1cc(N2CC[C@@H](O)[C@@H]2Cc2cccnc2)ncn1,32.21
